According to PubChem BioAssay (NCATS):
Inconclusive results are not listed. Values without a mark were called inactive. Calls of active or inactive are those of the source. The call rests on the fitted dose curve; in most records, active means well fitted cell-killing curve with a large enough effect; inconclusive means small, poorly fitted or top-dose-only effect, or effect the other way; inactive means no such curve, though single readings can be large or run the other way.

assay: Quantitative High-Throughput drug screen in 47 multiple myeloma cell lines against the NCATS MIPE library collection: KMS28BM_JCRB cell viability assay (AID 1919874); conditions: CellTiter-Glo ATP, 48 h; series mostly up to 45.8 µM; viability, % of control: at the top concentration; further: nearly all actives have a fitted effect of over 35% in size
Method in brief: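 Cells were exposed to library compounds for 48 hours, after which ATP was measured by CellTiter-Glo. Signal was taken as median relative luminescence units.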
Potency means the concentration at half of the fitted maximal effect.

| Compound | viability, % of control | Potency |
| --- | --- | --- |
| c1cnc2cc3c(cc2n1)C1CNCC3C1 | 128% | – |
| CC1(C)C(=O)N(CCN2CCC(C(=O)c3ccc(F)cc3)CC2)c2ccccc21 | – | 18.7 µM (active) |
| CC1(C)NC(=O)N(c2ccc([N+](=O)[O-])c(C(F)(F)F)c2)C1=O | 98.6% | – |
| N=C(N)c1ccc2cc(OC(=O)c3ccc(N=C(N)N)cc3)ccc2c1 | – | 5.9 µM (active) |
| CCN(CCO)CCCC(C)Nc1ccnc2cc(Cl)ccc12 (stereo not given) | 101% | – |
| C[C@]12CCC(=O)C=C1CC[C@@H]1[C@H]2[C@@H](O)C[C@@]2(C)[C@H]1CC[C@]2(O)C(=O)CO | 122% | – |
| CC1=C(C(=O)O)N2C(=O)[C@@H](NC(=O)[C@H](N)C3=CCC=CC3)[C@H]2SC1 | 122% | – |
| CC(C)Oc1ccc2c(=O)c(-c3ccccc3)coc2c1 | 109% | – |
| CC1(C)CCC(C)(C)c2cc(NC(=O)c3ccc(C(=O)O)cc3)ccc21 | 96.5% | – |
| CCOC(=O)C1=C(O)C(=O)N(Cc2ccccc2)C1 | 122% | – |
| CCC1=C(C)CN(C(=O)NCCc2ccc(S(=O)(=O)NC(=O)NC3CCC(C)CC3)cc2)C1=O (stereo not given) | 108% | – |
| COc1cc(C(C)=O)ccc1OCCCN1CCC(c2noc3cc(F)ccc23)CC1 | – | 5.9 µM (active) |
| CC(C)[N+]1(C)[C@@H]2CC[C@H]1CC(OC(=O)C(CO)c1ccccc1)C2 (stereo not given in full) | – | 8.33 µM (active) |
| O=C(NOCC1CC1)c1ccc(F)c(F)c1Nc1ccc(I)cc1Cl | – | 26.4 µM (active) |
| NC(=O)Cc1cccc(C(=O)c2ccccc2)c1N | 111% | – |
| C[C@H](Cn1cnc2c(N)ncnc21)OCP(=O)(O)O | 102% | – |
| Oc1ccc(OCc2ccccc2)cc1 | 113% | – |
| O=C(NCCO[N+](=O)[O-])c1cccnc1 | 113% | – |
| CCCCN(CCCC)CCC(O)c1cc2c(Cl)cc(Cl)cc2c2cc(C(F)(F)F)ccc12 (stereo not given) | 92.2% | – |
| CCc1nc(N)nc(N)c1-c1ccc(Cl)cc1 | 91.5% | – |
| CCCCCCCCCCCCCCCCCCCCCCO | 117% | – |
| CN(C)[C@@H](CCOc1cccc2ccccc12)c1ccccc1 | – | 18.7 µM (active) |
| O=c1c(O)c(-c2ccc(O)cc2O)oc2cc(O)cc(O)c12 | 99.7% | – |
| CN(C)CCc1c[nH]c2ccc(Cn3cncn3)cc12 | 88.8% | – |
| C=CCc1cc(OC)c(O)c(C(=O)NCCO)c1 | 112% | – |
